The supplement of paper PMC11732987, “Enantioselective OTUD7B fragment discovery through chemoproteomics screening and high-throughput optimisation” (Communications Chemistry, 2025)

Tests used:
Assay in all cases: log2 ratio of Biotin-Ahx-Ub-VS probe labelling (fragment/DMSO); higher = less target engagement (more negative = stronger competition), active = hit call of the paper (q ≤ 0.05, log2 ratio ≤ -1)
Conditions in all cases: compound concentration: 200 uM; treatment time: 3 h
USP19 = molecular target: T1, USP19 (UniProt O94966)
T1 sequence (whole entry): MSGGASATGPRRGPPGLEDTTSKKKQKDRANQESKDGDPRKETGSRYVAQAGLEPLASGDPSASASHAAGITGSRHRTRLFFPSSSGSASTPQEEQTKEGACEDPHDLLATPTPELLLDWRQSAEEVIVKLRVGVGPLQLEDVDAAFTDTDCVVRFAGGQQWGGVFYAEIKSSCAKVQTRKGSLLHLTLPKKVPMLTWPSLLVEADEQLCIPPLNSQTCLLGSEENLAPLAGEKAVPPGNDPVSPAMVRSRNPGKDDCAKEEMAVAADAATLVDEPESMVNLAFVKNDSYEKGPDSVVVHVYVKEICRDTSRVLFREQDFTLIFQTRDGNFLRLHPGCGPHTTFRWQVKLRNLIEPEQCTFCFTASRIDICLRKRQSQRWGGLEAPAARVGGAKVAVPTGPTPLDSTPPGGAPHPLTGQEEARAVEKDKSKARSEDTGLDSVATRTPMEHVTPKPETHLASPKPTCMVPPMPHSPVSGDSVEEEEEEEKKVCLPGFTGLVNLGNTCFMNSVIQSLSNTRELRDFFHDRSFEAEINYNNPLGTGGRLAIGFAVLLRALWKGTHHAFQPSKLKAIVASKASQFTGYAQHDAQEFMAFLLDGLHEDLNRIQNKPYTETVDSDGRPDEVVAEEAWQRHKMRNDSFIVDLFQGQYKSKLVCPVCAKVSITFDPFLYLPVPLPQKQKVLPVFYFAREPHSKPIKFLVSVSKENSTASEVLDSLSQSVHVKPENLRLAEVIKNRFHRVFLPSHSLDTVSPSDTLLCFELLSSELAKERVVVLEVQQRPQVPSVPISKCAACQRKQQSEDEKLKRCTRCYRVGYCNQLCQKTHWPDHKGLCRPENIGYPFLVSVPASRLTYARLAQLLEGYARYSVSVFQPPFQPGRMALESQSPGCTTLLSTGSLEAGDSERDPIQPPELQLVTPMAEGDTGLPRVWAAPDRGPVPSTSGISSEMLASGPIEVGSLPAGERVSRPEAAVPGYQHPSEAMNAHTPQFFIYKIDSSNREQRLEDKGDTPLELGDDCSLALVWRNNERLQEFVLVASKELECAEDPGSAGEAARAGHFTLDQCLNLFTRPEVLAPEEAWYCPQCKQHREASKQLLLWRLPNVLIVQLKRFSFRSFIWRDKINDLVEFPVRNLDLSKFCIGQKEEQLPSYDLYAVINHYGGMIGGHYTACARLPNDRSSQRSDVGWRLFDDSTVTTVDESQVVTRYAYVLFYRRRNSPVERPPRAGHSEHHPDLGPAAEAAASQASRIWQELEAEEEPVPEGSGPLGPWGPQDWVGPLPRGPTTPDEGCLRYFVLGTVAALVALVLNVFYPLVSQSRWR
Summary of the method: (§1)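 Triplicate samples of HEK293T lysate, 495 µg each, received fragment at 200 µM or vehicle for 3 h, followed by Biotin-Ahx-Ub-VS (0.5 µM final) for 1 h. After NeutrAvidin enrichment of labelled DUBs and LysC/trypsin digestion, peptides were run by diaPASEF LC-MS/MS. The values are average log2 fragment/vehicle ratios from global-median-normalised Spectronaut label-free quantities, tested by unpaired t-test on proteins having ≥2 unique peptides.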

USP22 = molecular target: T2, USP22 (UniProt Q9UPT9)
T2 sequence (whole entry): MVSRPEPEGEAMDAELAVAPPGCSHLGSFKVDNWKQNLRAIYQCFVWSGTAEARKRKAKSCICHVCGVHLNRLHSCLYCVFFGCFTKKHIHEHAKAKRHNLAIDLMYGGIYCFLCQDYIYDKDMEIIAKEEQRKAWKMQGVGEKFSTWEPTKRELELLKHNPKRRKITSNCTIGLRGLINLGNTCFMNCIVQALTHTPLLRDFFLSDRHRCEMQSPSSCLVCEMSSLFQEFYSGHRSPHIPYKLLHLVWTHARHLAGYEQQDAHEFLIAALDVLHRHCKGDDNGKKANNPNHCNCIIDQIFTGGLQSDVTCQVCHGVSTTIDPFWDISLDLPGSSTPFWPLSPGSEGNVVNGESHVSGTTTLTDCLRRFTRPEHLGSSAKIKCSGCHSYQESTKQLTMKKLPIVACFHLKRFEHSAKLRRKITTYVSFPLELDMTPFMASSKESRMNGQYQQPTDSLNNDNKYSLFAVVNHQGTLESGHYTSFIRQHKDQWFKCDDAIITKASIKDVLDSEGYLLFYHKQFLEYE
Summary of the method: as §1

USP24 = USP24 (UniProt Q9UPU5)
USP24, sequence (Q9UPU5 whole entry): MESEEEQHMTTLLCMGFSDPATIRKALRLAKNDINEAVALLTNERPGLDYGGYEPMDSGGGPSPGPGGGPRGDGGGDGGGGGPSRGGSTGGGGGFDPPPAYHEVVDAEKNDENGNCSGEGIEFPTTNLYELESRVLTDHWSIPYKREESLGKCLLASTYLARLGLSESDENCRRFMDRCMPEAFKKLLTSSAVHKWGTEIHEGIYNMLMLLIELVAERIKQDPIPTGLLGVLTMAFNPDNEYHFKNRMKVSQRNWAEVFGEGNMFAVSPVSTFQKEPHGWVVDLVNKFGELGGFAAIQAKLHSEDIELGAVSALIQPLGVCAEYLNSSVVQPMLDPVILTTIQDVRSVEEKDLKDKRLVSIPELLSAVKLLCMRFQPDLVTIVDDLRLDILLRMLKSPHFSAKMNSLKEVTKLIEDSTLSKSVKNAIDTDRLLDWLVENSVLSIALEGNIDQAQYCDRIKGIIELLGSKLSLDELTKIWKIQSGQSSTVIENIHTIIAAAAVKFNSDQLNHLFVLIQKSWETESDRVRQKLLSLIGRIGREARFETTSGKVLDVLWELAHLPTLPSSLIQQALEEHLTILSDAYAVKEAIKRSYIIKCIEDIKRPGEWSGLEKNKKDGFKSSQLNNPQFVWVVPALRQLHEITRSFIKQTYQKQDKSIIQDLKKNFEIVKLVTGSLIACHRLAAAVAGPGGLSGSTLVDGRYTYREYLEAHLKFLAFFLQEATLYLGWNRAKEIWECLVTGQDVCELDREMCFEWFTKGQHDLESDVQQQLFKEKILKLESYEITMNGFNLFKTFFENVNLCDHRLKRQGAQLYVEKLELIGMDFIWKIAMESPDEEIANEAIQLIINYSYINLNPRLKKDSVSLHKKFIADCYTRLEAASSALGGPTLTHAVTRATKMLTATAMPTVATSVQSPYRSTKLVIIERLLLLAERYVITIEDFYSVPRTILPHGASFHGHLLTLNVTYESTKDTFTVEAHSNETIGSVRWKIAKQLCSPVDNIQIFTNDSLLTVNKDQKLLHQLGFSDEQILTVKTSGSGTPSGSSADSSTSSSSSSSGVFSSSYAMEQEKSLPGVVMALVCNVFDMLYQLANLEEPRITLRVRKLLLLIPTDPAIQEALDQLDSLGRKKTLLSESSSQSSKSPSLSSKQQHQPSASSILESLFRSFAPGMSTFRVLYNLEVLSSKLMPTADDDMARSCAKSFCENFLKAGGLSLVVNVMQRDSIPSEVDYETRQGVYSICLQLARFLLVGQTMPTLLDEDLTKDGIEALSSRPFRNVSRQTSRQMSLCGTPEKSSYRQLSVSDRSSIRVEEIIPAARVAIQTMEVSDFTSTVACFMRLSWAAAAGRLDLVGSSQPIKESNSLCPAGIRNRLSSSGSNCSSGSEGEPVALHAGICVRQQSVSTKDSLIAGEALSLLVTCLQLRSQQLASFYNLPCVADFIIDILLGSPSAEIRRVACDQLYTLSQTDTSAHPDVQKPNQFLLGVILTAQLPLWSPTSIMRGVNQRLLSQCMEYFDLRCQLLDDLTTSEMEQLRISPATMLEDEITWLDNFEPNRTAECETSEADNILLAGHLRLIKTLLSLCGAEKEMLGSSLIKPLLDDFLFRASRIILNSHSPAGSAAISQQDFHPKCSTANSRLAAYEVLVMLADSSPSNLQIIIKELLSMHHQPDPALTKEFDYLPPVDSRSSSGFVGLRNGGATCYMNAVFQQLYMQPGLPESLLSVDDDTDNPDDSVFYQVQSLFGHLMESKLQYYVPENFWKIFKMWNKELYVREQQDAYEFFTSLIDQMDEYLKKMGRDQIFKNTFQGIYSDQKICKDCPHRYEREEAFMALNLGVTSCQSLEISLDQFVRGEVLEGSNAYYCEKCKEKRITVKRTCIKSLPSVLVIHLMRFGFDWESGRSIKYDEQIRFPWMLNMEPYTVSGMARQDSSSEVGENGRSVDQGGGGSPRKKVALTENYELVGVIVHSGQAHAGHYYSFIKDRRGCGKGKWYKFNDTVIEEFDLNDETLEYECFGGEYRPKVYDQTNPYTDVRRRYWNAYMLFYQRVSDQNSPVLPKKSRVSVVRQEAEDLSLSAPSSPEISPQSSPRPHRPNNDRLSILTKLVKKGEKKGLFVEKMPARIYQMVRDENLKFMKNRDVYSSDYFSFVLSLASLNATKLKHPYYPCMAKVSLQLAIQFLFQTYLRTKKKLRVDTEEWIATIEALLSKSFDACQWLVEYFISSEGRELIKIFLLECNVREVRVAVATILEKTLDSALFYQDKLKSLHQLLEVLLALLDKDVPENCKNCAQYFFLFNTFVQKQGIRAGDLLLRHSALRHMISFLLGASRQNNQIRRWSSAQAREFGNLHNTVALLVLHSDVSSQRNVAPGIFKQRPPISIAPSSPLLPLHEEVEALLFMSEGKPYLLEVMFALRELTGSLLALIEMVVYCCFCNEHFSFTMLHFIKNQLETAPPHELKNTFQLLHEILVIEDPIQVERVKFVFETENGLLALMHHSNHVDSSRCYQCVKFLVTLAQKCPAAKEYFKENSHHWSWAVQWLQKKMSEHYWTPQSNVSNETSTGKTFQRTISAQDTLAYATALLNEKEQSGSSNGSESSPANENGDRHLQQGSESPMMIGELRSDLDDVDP
Summary of the method: as §1

USP25 = molecular target: T3, USP25 (UniProt Q9UHP3)
T3 sequence (whole entry): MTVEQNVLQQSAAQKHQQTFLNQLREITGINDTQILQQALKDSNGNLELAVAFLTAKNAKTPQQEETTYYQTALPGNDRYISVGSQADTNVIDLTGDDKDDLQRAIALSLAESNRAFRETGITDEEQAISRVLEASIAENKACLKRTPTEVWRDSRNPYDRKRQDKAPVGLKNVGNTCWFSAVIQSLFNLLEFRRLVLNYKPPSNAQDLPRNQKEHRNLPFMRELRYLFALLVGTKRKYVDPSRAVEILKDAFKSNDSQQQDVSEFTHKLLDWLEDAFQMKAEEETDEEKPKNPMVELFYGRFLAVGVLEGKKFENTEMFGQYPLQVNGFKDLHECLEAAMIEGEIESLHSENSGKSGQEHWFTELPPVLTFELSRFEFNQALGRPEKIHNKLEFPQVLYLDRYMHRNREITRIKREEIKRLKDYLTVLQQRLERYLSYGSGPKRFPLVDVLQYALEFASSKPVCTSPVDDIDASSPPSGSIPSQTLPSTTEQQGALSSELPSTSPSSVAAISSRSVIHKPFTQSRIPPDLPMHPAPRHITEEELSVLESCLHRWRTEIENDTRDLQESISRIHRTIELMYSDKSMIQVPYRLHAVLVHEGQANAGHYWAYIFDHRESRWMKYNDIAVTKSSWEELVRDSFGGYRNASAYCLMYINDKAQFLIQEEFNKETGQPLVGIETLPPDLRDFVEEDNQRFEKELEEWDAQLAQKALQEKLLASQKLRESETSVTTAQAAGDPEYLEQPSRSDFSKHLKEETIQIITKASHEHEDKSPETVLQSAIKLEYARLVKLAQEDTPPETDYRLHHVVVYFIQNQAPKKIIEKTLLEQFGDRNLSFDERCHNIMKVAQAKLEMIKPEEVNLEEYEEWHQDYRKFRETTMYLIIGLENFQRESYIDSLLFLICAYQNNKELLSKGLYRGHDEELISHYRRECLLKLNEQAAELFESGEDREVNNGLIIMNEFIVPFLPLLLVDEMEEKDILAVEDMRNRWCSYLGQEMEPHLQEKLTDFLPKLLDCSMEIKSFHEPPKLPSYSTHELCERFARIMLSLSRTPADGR
Summary of the method: as §1

USP28 = molecular target: T4, USP28 (UniProt Q96RU2)
T4 sequence (whole entry): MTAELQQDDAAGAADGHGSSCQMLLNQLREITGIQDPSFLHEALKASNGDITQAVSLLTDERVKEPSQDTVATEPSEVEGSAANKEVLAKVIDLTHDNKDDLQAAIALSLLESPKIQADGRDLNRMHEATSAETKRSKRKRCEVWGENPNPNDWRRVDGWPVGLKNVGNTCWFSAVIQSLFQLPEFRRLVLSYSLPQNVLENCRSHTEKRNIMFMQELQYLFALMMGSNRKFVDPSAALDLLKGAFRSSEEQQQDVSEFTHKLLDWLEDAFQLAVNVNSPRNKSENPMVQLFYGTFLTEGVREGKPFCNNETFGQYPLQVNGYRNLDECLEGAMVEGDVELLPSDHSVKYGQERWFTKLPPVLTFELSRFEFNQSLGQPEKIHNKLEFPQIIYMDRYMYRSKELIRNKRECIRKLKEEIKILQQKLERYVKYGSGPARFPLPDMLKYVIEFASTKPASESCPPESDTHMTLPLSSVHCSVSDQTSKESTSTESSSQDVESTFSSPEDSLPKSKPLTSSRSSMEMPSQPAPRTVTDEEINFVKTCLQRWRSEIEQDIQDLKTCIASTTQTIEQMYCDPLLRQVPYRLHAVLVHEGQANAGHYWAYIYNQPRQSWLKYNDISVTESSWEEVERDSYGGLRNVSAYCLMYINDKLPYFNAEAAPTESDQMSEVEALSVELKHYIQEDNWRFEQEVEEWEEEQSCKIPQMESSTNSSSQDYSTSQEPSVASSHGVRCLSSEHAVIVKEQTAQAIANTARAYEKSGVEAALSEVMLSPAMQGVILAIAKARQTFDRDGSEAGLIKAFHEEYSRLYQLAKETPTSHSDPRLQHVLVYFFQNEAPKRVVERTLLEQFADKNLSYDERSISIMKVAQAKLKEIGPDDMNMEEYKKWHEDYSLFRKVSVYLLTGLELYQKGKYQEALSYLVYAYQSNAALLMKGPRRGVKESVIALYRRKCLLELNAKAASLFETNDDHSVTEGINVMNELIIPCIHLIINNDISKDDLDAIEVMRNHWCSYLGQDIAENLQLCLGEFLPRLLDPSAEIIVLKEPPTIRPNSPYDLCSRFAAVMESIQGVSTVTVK
Summary of the method: as §1

Measured: log2 ratio of Biotin-Ahx-Ub-VS probe labelling

CCN(C(=O)CCl)C1CCCCC1
inactive: USP19 0.1 | USP22 0.0286 | USP24 -0.333 | USP25 0.0335 | USP28 -0.0965
